Screens from PubChem.
A selection: hits, their analogues and other compounds. The true share with any hit is near 1.7%.
GLP-1R agonist: agonists of human GLP-1 receptor; 380,000 tested, 0.007% active; P43220; Potency, µM (titrated, usually from 45.6 µM), for the others: at the highest dose activation, usual class: activators; HEK293 GLP-1R CRE-luciferase, luminescence, 4-6 h; cells express a hypersensitive GLP-1R form; note: % of control where 0% means no effect
PTHR1 ag: activates the human parathyroid hormone receptor PTHR1 | Q03431 | HEK293 GP2 PTHR1 cells, GloSensor cAMP luminescence, 1 h | Potency, µM (top dose mostly 115 µM), for inactives: at the highest dose activation, most hits filed as activators | 410,000 tested, 0.075% active | AID 743266; note: nearly all actives have a fitted effect of over 55% in size
Target sequence (Q03431 whole entry, looked up): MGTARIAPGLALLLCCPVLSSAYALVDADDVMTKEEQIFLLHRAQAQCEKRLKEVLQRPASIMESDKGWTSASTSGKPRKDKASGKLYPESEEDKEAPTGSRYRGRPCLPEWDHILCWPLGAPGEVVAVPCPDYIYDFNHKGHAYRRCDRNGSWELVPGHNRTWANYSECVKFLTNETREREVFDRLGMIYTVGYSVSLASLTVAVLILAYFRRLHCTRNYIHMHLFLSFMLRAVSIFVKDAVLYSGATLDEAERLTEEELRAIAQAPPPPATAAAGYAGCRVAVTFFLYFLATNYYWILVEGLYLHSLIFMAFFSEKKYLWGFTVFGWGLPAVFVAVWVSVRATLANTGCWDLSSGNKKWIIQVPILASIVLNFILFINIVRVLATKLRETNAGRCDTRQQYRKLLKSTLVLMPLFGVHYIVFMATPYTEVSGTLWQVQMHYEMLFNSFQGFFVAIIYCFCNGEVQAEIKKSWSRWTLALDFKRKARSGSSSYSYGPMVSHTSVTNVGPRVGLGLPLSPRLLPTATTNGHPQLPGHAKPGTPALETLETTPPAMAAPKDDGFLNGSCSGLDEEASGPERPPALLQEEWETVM
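HEK-293-derived GP2 cells expressing PTHR1 and a GloSensor cAMP reporter, 3,000/well, plated overnight, given luciferin plus IBMX (each 0.5 mM as added) for 1 h at 37 °C, then compound for 1 h at 37 °C. Luminescence was read after 15 min at room temperature.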
GLP1R cytotox: cytotoxicity counter-screen for GLP-1 receptor inverse agonists; Potency, µM (series often up to 38.3 µM), without a hit: top-dose activity change, negative = inhibition, actives largely listed as inhibitors; 410,000 tested, 0.13% active; AID 624418; HEK293 cAMP-luciferase reporter cells, luminescence, 24 h;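 note: loss of luciferase light is scored as toxicity; % is set by controls: 0 for no effect and ±100 for the full control effect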
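To flag toxic compounds, the library was rerun on cells for 24 hr at 37 deg C and 5% CO2. Viability-linked luminescence was captured 12 min after adding luciferase detection reagent.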
GLP-1R inv ag: inverse agonists of human GLP-1 receptor | P43220 | HEK293 GLP-1R CRE-luciferase, luminescence, 24 h; GLP-1R form is constitutively active | Potency, µM (highest dose often 38.3 µM), inactives show at the top dose activity change, negative = inhibition, most hits filed as inhibitors | 410,000 tested, 1.6% active | AID 624417; note: % is set by controls: 0 for no effect and ±100 for the full control effect; nearly all actives have a fitted effect of over 55% in size
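Constitutively active GLP-1R drives a cAMP-responsive luciferase in stably transfected HEK293 cells; test compounds are added after overnight (12 h) attachment and left 24 hr, and signal loss in luminescence marks inhibition.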
* hit, by the source's call; [ ] = another dose, or the depositor's remark. Calls come from the whole dose curve; as a rule, active = well fitted curve in the direction sought with a large enough effect; inconclusive = small, poorly fitted or top-dose-only effect, or another doubt; inactive = no such curve, though single readings can be large; an effect the other way counts as inactive or inconclusive. Potency is the fitted concentration of half-maximal effect.

How did O=C(NC1CCCC1)C(c1ccsc1)N(C(=O)Cc1cccs1)c1ccc(F)cc1 (stereo unspecified) do in these assays?
GLP-1R agonist: 4.3%; PTHR1 ag: inactive; GLP1R cytotox: 5.0%; GLP-1R inv ag: 17.3%

How did Cc1cccc(C(=O)n2nc(-c3cccnc3)nc2NCc2ccccc2)c1 do in these assays?
PTHR1 ag: -29.5%; GLP1R cytotox: 4.1%; GLP-1R inv ag: 3.6%

How did Clc1cccc(N/N=C/c2ccc(N3CCOCC3)s2)c1 do in these assays?
GLP-1R agonist: 2.4%; PTHR1 ag: -24.2%; GLP1R cytotox: inconclusive; GLP-1R inv ag: 2.82µM*

Results for O=C(O)c1ccc(/C=C/c2ccc3cccc(O)c3n2)cc1 ?
GLP-1R agonist: 7.3%; PTHR1 ag: -27.9%; GLP1R cytotox: -7.4%; GLP-1R inv ag: 72.7%

Results for Cc1cccc(CN2C(=O)CC(c3ccc(Cl)cc3)c3c(C)nn(-c4nc(C)cc(C)n4)c32)c1 (stereo unspecified) ?
PTHR1 ag: -20.4%; GLP1R cytotox: -17.3%; GLP-1R inv ag: inconclusive

Results for O=C(CSc1nc2ccccc2n1Cc1ccc(F)cc1)N1CCN(c2ccc(F)cc2)CC1 ?
PTHR1 ag: -20.1%; GLP1R cytotox: -12.6%; GLP-1R inv ag: inconclusive

Results for COCCN(Cc1ccccc1)C(=O)c1cccc(S(=O)(=O)N2CCN(c3ccccc3)CC2)c1 ?
GLP-1R agonist: 9.6%; PTHR1 ag: -90.5%; GLP1R cytotox: -3.6%; GLP-1R inv ag: 10µM*

How did NC(N)=N/N=C/c1ccc(OCc2ccccc2Cl)cc1 do in these assays?
GLP-1R agonist: -22.7%; PTHR1 ag: 18.7%[57.5 µM]; GLP1R cytotox: inconclusive; GLP-1R inv ag: 11.2µM*

What do the screens show for `Cc1ccc(C)c(C(=O)CCC(=O)NCc2ccc(Cl)cc2)c1`?
GLP-1R agonist: 2.6%; PTHR1 ag: -3.4%; GLP1R cytotox: -7.6%; GLP-1R inv ag: 10µM*

Results for Cc1cc(Cl)cc(Cl)c1OCCOCCN(C)C ?
GLP-1R agonist: -14.5%; PTHR1 ag: inactive; GLP1R cytotox: -0.5%; GLP-1R inv ag: 11.2µM*

Results for Cc1ccc(/C=N/Nc2cc(C)nc(NCc3ccccc3)n2)cc1 ?
GLP-1R agonist: 13.5%; PTHR1 ag: inactive; GLP1R cytotox: -14.6%; GLP-1R inv ag: 2.82µM*

Results for Cc1cccc(N2C(=O)CSC23C(=O)N(CC(=O)NCCc2ccccc2)c2ccccc23)c1 (stereo unspecified) ?
GLP-1R agonist: -5.4%; PTHR1 ag: inactive; GLP1R cytotox: -4.5%; GLP-1R inv ag: -12.0%

How did CNc1ccc(Cl)nn1 do in these assays?
GLP-1R agonist: 4.8%; PTHR1 ag: -10.4%; GLP1R cytotox: -3.1%; GLP-1R inv ag: 10.1%

Results for CCSc1nc2c([nH]c3ccccc32)c(=O)n1-c1cccc(OC)c1 ?
GLP-1R agonist: 6.9%; PTHR1 ag: -9.5%; GLP1R cytotox: -2.9%; GLP-1R inv ag: inconclusive

How did COc1ccc(OCc2ccc(-c3nc(C#N)c(NCc4ccc(F)cc4)o3)o2)cc1 do in these assays?
PTHR1 ag: inactive; GLP1R cytotox: -7.7%; GLP-1R inv ag: inconclusive

How did Cc1ccc(Cl)cc1N1CCN(C(=O)c2ccc(NC(=O)c3nsc4ccccc34)cc2)CC1 do in these assays?
PTHR1 ag: -71.4%; GLP1R cytotox: 0.6%; GLP-1R inv ag: inconclusive

How did Cc1ccc(-c2nn(CC(=O)NC3CCCCC3)c3c2cnc2ccc(F)cc23)cc1C do in these assays?
PTHR1 ag: -12.3%; GLP1R cytotox: 21.2%; GLP-1R inv ag: -15.0%

What do the screens show for `CCOC(=O)c1cc2c(=O)n3ccccc3nc2n(C(C)C)c1=NC(=O)c1cc2ccccc2o1`?
PTHR1 ag: -8.7%; GLP1R cytotox: -4.6%; GLP-1R inv ag: 16.3%

How did Cc1cc(C(=O)COC(=O)c2ccc(O)cc2)c(C)n1-c1ccccc1F do in these assays?
GLP-1R agonist: 2.8%; PTHR1 ag: -27.6%; GLP1R cytotox: -11.3%; GLP-1R inv ag: 10µM*

What do the screens show for `CCc1ccc(NC(=O)CO/N=C(\C)c2cc3ccccc3o2)cc1`?
GLP-1R agonist: 14.6%; PTHR1 ag: -13.6%; GLP1R cytotox: -0.8%; GLP-1R inv ag: 11.2µM*

Results for COc1ccc(CNC(=O)CCCc2nnc3n(CCC(C)C)c(=O)c4sccc4n23)cc1 ?
PTHR1 ag: inactive; GLP1R cytotox: -12.1%; GLP-1R inv ag: 6.0%

Results for C[N+]1=C(/C=C/Nc2ccccc2Cl)C(C)(C)c2ccccc21 ?
GLP-1R agonist: 5.6%; PTHR1 ag: -84.8%; GLP1R cytotox: -7.0%[1.53 µM]; GLP-1R inv ag: -13.6%

Results for CCn1cc(C(=O)NCCCN2CCC(C)CC2)c(=O)c2cc(S(=O)(=O)N(C)C3CCCCC3)ccc21 ?
GLP-1R agonist: 6.6%; PTHR1 ag: -46.3%; GLP1R cytotox: inconclusive; GLP-1R inv ag: 10µM*

How did Cc1nn(Cc2c(F)c(F)c(F)c(F)c2F)c(C)c1NC(=O)c1ccc(COc2ccc(Cl)cc2Cl)o1 do in these assays?
GLP-1R agonist: 1.2%; PTHR1 ag: -0.8%; GLP1R cytotox: -14.5%; GLP-1R inv ag: 5.01µM*

What do the screens show for `CCCCNC(=O)C1CCN(Cc2ccc(OCc3ccccc3)cc2)CC1`?
GLP-1R agonist: 14.8%; PTHR1 ag: -32.3%[57.5 µM]; GLP1R cytotox: inconclusive; GLP-1R inv ag: 7.08µM*

Results for CCOC(=O)c1c(/N=C/N(C)C)sc(/C=N/Nc2ccccc2)c1-c1ccc(Cl)cc1 ?
GLP-1R agonist: 0.4%; PTHR1 ag: -0.1%; GLP1R cytotox: 3.4%; GLP-1R inv ag: 10µM*

What do the screens show for `COCCCNC(=O)c1ccccc1Oc1ccccc1`?
GLP-1R agonist: 3.1%; PTHR1 ag: inactive; GLP1R cytotox: -5.9%; GLP-1R inv ag: -8.7%

What do the screens show for `Cc1ccc(-n2c(Cc3ccccc3)nnc2SCc2nc(-c3cccs3)no2)cc1`?
PTHR1 ag: inactive; GLP1R cytotox: -5.7%; GLP-1R inv ag: 10µM*

Results for O=C(CN1c2ccccc2Sc2ccccc21)N/N=C/c1ccc(Cl)cc1Cl ?
GLP-1R agonist: 0.6%; PTHR1 ag: -8.0%; GLP1R cytotox: 1.6%; GLP-1R inv ag: -12.5%

Results for COc1ccc(C2c3c(oc4ccc(F)cc4c3=O)C(=O)N2Cc2ccc3c(c2)OCO3)cc1 (stereo unspecified) ?
PTHR1 ag: inconclusive; GLP1R cytotox: -0.9%; GLP-1R inv ag: -3.6%

How did Cc1cc2c(cc1C)CSC(c1ccccc1OC(=O)C(C)(C)C)SC2 do in these assays?
GLP-1R agonist: -3.7%; PTHR1 ag: inactive; GLP1R cytotox: 23.6%; GLP-1R inv ag: 10µM*
